{"source": "PubChem BioAssay AID1508600", "about": "(Functional Genomics Laboratory (NCATS/FGL), 2020)", "note": "Among all 53,000 sequences or so, about 3,700 (7%) were called active. The full list was thinned out, with actives kept by preference. Values without a mark were called inactive.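 How the source made its calls: active means gene knockdowns whose robust z-score for IL-1 alpha signal is at least 2 or at most -2, so actives lie on both sides; inactive means the rest.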"}
{"experiment": "Components of the Cytosolic LPS Sensing Pathway: Gene Identification via Genome-wide siRNA Screen;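 further: robust z of the log signal after scaling to non-targeting control siRNA wells of the plate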", "details": "RAW264.7 macrophages, IL-1a HTRF, actives lie on both sides, screened at 100 nM (by protocol), cells primed 5 h with Pam3CSK4 first", "outline": "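Mouse macrophage line RAW264.7 is transfected with siRNA (100 nM final), grown 48h, primed with TLR ligand Pam3CSK4 5 h and given intracellular LipidA 24 h. IL-1a in supernatant is read by HTRF and viability by luminescence.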"}
{"sequence": "GGCCAUUUACUUGAAGAACTT against Lpin3", "z-score": -0.0508}
{"sequence": "GACAUAUUUGGGUUUCUAATT against Vmn1r15", "z-score": -0.645}
{"sequence": "GCCAUACCCUGAAUUACCATT against Ndnf", "z-score": "-2.01 (active)"}
{"sequence": "CCCACUUGUGGCAGUGUACTT against Stub1", "z-score": 0.818}
{"sequence": "GGGAGCAGAUUGAAACAGUTT against Eri2", "z-score": -0.546}
{"sequence": "GGAUUGGCAACCUCCAUUUTT against Kdm5a", "z-score": -0.312}
{"sequence": "GGGAUUGCAUGGUUAAACUTT against Nfam1", "z-score": -0.901}
{"sequence": "GGGCUUUCACACAAUCCCUTT against Kcns1", "z-score": -0.362}
{"sequence": "UCUACAGGACUAUUAGAUUTT against Wnt6", "z-score": 0.563}
{"sequence": "GGUUAAAAUGCCAUAACAATT against Ksr1", "z-score": -1.26}
{"sequence": "GCAAUGGUGGUUCUAAUAUTT against Cmya5", "z-score": -0.00244}
{"sequence": "GCAUCAUACUGACCUGAGATT against Gml2", "z-score": -1.25}
{"sequence": "CCAUCAGGGUUACAAGUACTT against 6030458C11Rik", "z-score": "-2.46 (active)"}
{"sequence": "CCACCACAGCUGAAGUCAGTT against Fen1", "z-score": -1.08}
{"sequence": "GGUUUUGUCACCAUAGCCATT against 3110040N11Rik", "z-score": -0.762}
{"sequence": "GCUUGCUUAUGGCCUAUUATT against Ucma", "z-score": "-2.05 (active)"}
{"sequence": "CAGAUCCAUCUCUUAAUGGTT against Olfr204", "z-score": 0.383}
{"sequence": "GGGUGCUGUCAACAUAUGATT against Gabrq", "z-score": 0.67}
{"sequence": "GGAAACCGUUUUUUUUUUCTT against Appbp2", "z-score": "2.16 (active)"}
{"sequence": "GGCAAGGAUUUUUCUACCUTT against Tslp", "z-score": -0.555}
{"sequence": "GGAGGAAUCAAAGGCUCCUTT against Slc39a5", "z-score": -0.319}
{"sequence": "GGCCAAUCCACGAAAGCAUTT against Strip1", "z-score": -0.958}
{"sequence": "GGAGAACUGUAAAUAAACUTT against Duoxa2", "z-score": "-2.1 (active)"}
{"sequence": "GGCCAUUGAUCAAGACAAGTT against Glyat", "z-score": 1.66}
{"sequence": "GGCACGUCUGGACAACAUCTT against Cd22", "z-score": -0.707}
{"sequence": "GCUUUUGAAUGUGUGGACUTT against Ugt2b37", "z-score": -0.938}
{"sequence": "CCCAAGGUCCAGUUUGAUGTT against Mettl17", "z-score": "-2.42 (active)"}
{"sequence": "GGAUGUAACUGAAAGAGAATT against Fam133b", "z-score": -1.11}
{"sequence": "GGAUCUUCGUACUAGAGGCTT against Cenpx", "z-score": 0.0358}
{"sequence": "GGAUCUGAAAAAAUUAAGCTT against Stat2", "z-score": 0.65}
